Results filed as inconclusive are left out. A call without a number means that no potency is given here. Some structures have more than one record in an assay (separate samples or runs), and their calls can disagree. Active and inactive are the calls of the source. Calls come from the whole dose curve; as a rule, active = well fitted curve in the direction sought with a large enough effect in the repeat runs; inconclusive = weak or mixed curves; inactive = no such curve, though single readings can be large; an effect the other way counts as inactive or inconclusive.
Legend:
[1] = molecular target: Voltage-gated inwardly rectifying potassium channel KCNH2 (Homo sapiens) (UniProt Q12809); assay: Human Ether-a-go-go-Related Gene (hERG) channel small molecule antagonists: fluorescence cell-based qHTS assay (AID 1671200);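 note: hERG-expressing U2OS cells given a thallium stimulus after FluxOR II dye loading; series mostly up to about 77 µM; nearly all actives have a fitted effect of over 50% in size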
Chain of Voltage-gated inwardly rectifying potassium channel KCNH2 (Homo sapiens) (Q12809 whole entry, looked up): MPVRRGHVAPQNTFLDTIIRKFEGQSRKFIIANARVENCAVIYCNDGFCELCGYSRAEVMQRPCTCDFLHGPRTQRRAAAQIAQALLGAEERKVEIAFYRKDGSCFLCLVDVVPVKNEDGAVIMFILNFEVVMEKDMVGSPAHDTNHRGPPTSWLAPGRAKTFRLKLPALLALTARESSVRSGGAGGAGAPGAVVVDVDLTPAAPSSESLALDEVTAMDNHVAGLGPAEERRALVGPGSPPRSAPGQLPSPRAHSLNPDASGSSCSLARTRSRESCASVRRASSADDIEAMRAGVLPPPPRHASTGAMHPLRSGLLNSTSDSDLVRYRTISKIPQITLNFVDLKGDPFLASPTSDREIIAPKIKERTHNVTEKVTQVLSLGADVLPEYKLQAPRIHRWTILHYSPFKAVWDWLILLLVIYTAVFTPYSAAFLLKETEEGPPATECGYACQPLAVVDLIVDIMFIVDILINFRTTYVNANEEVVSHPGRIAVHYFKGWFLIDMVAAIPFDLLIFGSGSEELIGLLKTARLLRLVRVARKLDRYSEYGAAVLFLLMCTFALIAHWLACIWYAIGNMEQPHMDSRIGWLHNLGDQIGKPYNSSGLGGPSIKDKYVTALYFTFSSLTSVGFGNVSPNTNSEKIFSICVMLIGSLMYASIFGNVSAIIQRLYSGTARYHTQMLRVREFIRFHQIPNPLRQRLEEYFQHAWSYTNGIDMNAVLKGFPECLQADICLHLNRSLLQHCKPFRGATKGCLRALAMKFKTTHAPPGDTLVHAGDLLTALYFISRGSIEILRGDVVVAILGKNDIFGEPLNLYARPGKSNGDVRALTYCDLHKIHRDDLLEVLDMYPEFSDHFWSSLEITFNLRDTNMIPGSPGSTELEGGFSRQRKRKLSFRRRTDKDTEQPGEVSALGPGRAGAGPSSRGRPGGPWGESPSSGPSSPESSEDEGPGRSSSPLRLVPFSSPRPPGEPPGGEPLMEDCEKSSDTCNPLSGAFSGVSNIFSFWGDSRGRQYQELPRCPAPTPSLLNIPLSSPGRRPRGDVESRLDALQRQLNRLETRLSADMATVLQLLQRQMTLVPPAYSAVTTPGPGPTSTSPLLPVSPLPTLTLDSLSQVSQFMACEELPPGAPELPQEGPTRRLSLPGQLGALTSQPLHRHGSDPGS
In short: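 Channel function was assessed by thallium flux. Cells seeded the previous day and kept at 37 C took up FluxOR II dye over 1 h in the dark at room temperature, then sat another 10 min before stimulation.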

[2] = molecular target: Cytochrome P450 2C9 (Homo sapiens) (UniProt P11712); assay: Cytochrome P450 Family 2 Subfamily C Member 9 (CYP2C9) small molecule antagonists: luciferase reporter qHTS assay (AID 1671198); note: series mostly up to about 120 µM; nearly all actives have a fitted effect of over 50% in size
Chain of Cytochrome P450 2C9 (Homo sapiens) (P11712 whole entry, looked up): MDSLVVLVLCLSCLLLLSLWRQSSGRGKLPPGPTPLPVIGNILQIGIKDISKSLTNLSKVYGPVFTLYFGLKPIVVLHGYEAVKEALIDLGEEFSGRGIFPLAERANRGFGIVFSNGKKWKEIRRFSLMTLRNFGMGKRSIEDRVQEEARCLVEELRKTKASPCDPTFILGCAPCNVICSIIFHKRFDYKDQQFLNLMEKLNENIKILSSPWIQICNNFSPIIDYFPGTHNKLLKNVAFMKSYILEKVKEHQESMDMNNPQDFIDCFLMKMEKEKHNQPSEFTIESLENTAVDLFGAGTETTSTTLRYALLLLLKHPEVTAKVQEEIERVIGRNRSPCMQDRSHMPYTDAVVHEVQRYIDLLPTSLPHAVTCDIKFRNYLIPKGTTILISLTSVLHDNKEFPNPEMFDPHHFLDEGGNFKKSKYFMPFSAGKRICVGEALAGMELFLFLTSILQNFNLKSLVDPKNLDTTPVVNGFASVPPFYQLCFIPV
In short: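 Enzyme-substrate mix preincubated with compound 10 min at room temperature; reaction started with NADPH regeneration solution, 1 h 37C. Luminescent luciferin product read after 20 min detection reagent.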

[3] = molecular target: Cytochrome P450 1A2 (Homo sapiens) (UniProt P05177); assay: Cytochrome P450 Family 1 Subfamily A Member 2 (CYP1A2) small molecule antagonists: luciferase reporter qHTS assay (AID 1671199); note: series mostly up to about 120 µM; nearly all actives have a fitted effect of over 50% in size
Chain of Cytochrome P450 1A2 (Homo sapiens) (P05177 whole entry, looked up): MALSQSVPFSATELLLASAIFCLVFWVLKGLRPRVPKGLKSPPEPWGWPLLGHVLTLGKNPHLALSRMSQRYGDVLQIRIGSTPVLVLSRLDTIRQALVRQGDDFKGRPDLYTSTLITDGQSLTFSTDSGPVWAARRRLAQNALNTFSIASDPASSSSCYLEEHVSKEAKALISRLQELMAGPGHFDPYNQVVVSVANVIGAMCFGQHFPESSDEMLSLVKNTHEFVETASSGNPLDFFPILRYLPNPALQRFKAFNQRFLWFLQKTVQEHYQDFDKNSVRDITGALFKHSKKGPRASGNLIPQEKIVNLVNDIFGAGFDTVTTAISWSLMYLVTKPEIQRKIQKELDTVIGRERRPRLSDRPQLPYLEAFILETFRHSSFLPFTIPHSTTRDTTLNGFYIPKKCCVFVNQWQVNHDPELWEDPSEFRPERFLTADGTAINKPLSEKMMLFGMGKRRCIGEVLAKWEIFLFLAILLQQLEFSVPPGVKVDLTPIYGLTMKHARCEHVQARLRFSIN
In short: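 Signal from luciferin formed by CYP1A2 from a proluciferin substrate is read as luminescence, expressed in relative luminescence units. Compounds sit with enzyme 10 min, NADPH-driven reaction runs 1 h, all at room temperature.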

[4] = molecular target: Cytochrome P450 3A4 (Homo sapiens) (UniProt P08684); assay: Cytochrome P450 Family 3 Subfamily A Member 4 (CYP3A4) small molecule antagonists: luciferase reporter qHTS assay (AID 1671201); note: series mostly up to about 120 µM; nearly all actives have a fitted effect of over 50% in size
Chain of Cytochrome P450 3A4 (Homo sapiens) (P08684 whole entry, looked up): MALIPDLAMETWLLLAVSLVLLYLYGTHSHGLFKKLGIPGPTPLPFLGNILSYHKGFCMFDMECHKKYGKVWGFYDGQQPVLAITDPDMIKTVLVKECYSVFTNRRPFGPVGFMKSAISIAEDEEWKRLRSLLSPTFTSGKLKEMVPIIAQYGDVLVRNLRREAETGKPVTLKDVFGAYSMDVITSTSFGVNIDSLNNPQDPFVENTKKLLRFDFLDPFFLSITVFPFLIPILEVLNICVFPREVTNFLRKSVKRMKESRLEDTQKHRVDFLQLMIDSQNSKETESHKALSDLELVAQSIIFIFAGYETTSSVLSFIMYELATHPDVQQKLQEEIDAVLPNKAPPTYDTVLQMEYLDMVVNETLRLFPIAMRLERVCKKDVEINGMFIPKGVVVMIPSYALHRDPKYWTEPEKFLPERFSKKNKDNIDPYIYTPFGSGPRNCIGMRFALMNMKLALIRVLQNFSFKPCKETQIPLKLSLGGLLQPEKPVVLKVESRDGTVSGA
In short: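 Compounds in DMSO were pin-transferred onto CYP3A4 enzyme-substrate mix and held 10 min at room temperature. NADPH regenerating solution started the reaction for 1 h; luciferin detection reagent stopped it, and luminescence was read after 20 min.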

[5] = molecular target: Cytochrome P450 2C19 (Homo sapiens) (UniProt P33261); assay: Cytochrome P450 Family 2 Subfamily C Member 19 (CYP2C19) small molecule antagonists: luciferase reporter qHTS assay (AID 1671197); note: nearly all actives have a fitted effect of over 65% in size; note: potency is the fitted concentration of half-maximal effect
Chain of Cytochrome P450 2C19 (Homo sapiens) (P33261 whole entry, looked up): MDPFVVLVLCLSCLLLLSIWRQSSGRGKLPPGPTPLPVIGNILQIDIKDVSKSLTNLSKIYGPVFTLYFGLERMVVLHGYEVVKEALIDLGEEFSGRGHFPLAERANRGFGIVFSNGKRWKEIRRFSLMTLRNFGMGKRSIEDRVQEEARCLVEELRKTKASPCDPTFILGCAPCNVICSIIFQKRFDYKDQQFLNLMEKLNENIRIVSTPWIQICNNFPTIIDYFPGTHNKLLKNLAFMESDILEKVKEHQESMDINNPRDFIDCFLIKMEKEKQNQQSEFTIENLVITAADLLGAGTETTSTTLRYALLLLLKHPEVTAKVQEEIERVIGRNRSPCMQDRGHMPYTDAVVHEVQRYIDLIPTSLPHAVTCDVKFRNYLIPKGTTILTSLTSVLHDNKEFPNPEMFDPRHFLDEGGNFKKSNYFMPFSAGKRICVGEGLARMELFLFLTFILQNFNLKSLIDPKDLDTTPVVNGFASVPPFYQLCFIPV
In short: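 CYP2C19 P450-Glo, 1536-well qHTS. Cpd + enzyme/proluciferin substrate 10 min RT; + NADPH regen, 37C 1 h; stop with luciferin detection reagent, 20 min RT, luminescence (RLU). Pos ctrl ketoconazole.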

| SMILES | Potency [1] | Potency [2] | Potency [3] | Potency [4] | Potency [5] |
| --- | --- | --- | --- | --- | --- |
| CC(C)=CCC/C(C)=C\CO | inactive |  |  |  |  |
| Cn1cnc([N+](=O)[O-])c1Sc1ncnc2nc[nH]c12 | inactive | inactive | inactive | inactive |  |
| Brc1cc(Oc2cc(Br)c(Br)c(Br)c2Br)c(Br)c(Br)c1Br | inactive |  | inactive | inactive | 10.1 µM (active) and inactive |

Source: PubChem BioAssay (Tox21)
